Screens deposited in PubChem by several laboratories.
Bead autofluor: compound fluorescence in toxin protease inhibitor counterscreen | compound autofluorescence counterscreen, microsphere flow cytometry; stronger effect = higher value | fluorescence intensity (concentration not given with the values) | 360,000 tested, 3.1% active | AID 624483; in the data active means fluorescence intensity above about 16000; inconclusive means no clear call, values can overlap the other calls
BJeLR viability: kills HRASV12-expressing BJeLR cells; AID 1554; 300,000 tested, 0.17% active; BJeLR (HRASV12) viability, CellTiter-Glo ATP luminescence, 48 h; inhibition, % (test concentration not listed); in the data active means inhibition above about 50%; inconclusive means no clear call, values can overlap the other calls
BoNT-A LC inh2: BoNT A light chain protease inhibition; multiplex microsphere protease substrate cleavage, flow cytometry; 360,000 tested, 0.17% active; inhibition, % at 10 µM; further: plate controls were buffer without enzyme for full effect and enzyme alone for no effect
Anthrax LF inh2: inhibitors of Bacillus anthracis lethal factor protease | P15917 | multiplex microsphere protease cleavage assay, LF | inhibition, % at 10 µM | 360,000 tested, 0.12% active | AID 588501; further: plate controls were buffer without enzyme for full effect and enzyme alone for no effect
BoNT F protease: inhibitors of Botulinum neurotoxin F light chain protease; Multiplex microsphere protease cleavage assay, flow cytometry; inhibition, % at 10 µM; 360,000 tested, 0.22% active; in the data active means inhibition above about 35%, passing the limit was not always enough; inconclusive means no clear call, values can overlap the other calls; further: plate controls were buffer without enzyme for full effect and enzyme alone for no effect
3CLpro inhibitor: SARS-CoV 3CLpro protease inhibition | inhibition, % at 6 µM | 290,000 tested, 0.14% active | recombinant SARS-CoV 3CLpro, quenched FRET peptide cleavage; in the data active means inhibition above about 12%
The depositor's hits bear a star; ? = inconclusive; / = no result shown. Hits are enriched below; roughly 3.6% of the tested compounds scored in any of these assays. Unless noted, no stated cut-off is given here; in the data, active means inhibition above about 30%; inconclusive means no clear call, values can overlap the other calls; inactive means below that.

SMILES	Bead autofluor	BJeLR viability	BoNT-A LC inh2	Anthrax LF inh2	BoNT F protease	3CLpro inhibitor
COc1ccc(/C=C/C(=O)c2ccc([N+](=O)[O-])o2)cc1OC	/	69.8*	/	/	/	/
O=C(NNC(=O)c1ccccc1F)c1cccc(Cl)c1	25813*	/	-4.7	0.0	-6.5	-0.6
Cc1cc(C)n(-c2nc(-c3ccccc3)cs2)n1	4055	-13.5	0.6	0.8	-1.3	7.3
COc1ccccc1N(C(=O)CCl)c1cn(C(C)=O)c2ccccc12	4783	65.1*	-0.6	0.5	-13.6	2.4
O=C(NCCCN1CCc2ccccc2C1)Nc1ccc(Cl)cc1	22133*	3.7	-4.0	-1.3	-6.1	3.0
CCC(CO)NCc1ccc2c(c1)n(C)c(=O)n2C (stereo unspecified)	16488*	-0.9	0.2	-0.7	0.5	-2.1
Cc1ccc(C)c(Nc2c(F)c(F)c(F)c(F)c2C(=O)O)c1	2203	13.4	-0.3	-0.4	-1.4	9.6
N#Cc1sc2nc(-c3cccs3)cc(-c3ccc(Cl)cc3)c2c1N	16199*	-1.3	?	11.7	1.6	-2.3
O=S(=O)(/N=C/c1c(O)ccc2ccccc12)c1ccccc1	3955	-2.8	-0.9	1.7	42.2*	-1.3
CCc1ccccc1NC(=O)c1cnccn1	21346*	1.5	-1.8	0.2	-3.8	-4.2
COc1ccc(S(=O)(=O)Nc2ccc(N(C)C(C)=O)cc2)cc1	/	4.1	/	/	/	-3.4
N#Cc1cn(Cc2ccncc2)c(=O)[nH]c1=O	2654	-15.1	-0.2	-2.3	-1.5	8.6
O=S(=O)(N=S(N1CCCCC1)N1CCCCC1)c1ccccc1	19826*	/	?	1.1	1.9	-3.9
CCCn1c(N)c(C(=O)COC(=O)/C=C/c2ccc(OC(F)F)c(OC)c2)c(=O)[nH]c1=O	3642	/	-0.3	-1.5	6.4	/
Cc1cc(C)n2nc(SCC(=O)N(C)c3ccccc3)nc2n1	4489	-10.7	-0.1	-3.7	-4.7	3.9
COc1ccccc1NS(=O)(=O)c1cccc(C(=O)NCC(c2ccco2)N2CCCC2)c1 (stereo unspecified)	6739	/	-1.2	-1.8	-6.2	/
CCCCNS(=O)(=O)c1ccc(OC)c2ncccc12	19492*	3.1	?	-0.1	2.2	4.0
Cc1cccc(NS(=O)(=O)c2cccc(C(=O)NCC(c3ccc(F)cc3)N3CCOCC3)c2)c1 (stereo unspecified)	4323	/	-0.2	-4.0	8.0	/
CCCCCCOc1cccc(N)c1	22320*	5.2	2.1	-4.4	1.1	1.6
CN(C)C(=O)CSc1nnc(CCCCCNC(=O)OC(C)(C)C)o1	?	-6.7	?	?	?	2.3
COC(=O)c1ccc(COC(=O)CCC(=O)c2cccs2)cc1	2296	-6.1	-0.2	-1.3	-2.3	-1.2
CS(=O)(=O)c1cnc2c(-c3ccc(F)cc3)cnn2c1N	20368*	-4.0	?	-0.2	-2.8	-5.5
C=CCSc1nc(N)c(C#N)c(-c2ccccc2)c1C#N	21076*	1.3	4.3	-1.9	5.2	2.9
COc1ccc([N+](=O)[O-])cc1NC(=O)C(C)Sc1nc(C)c(C)c(C)n1 (stereo unspecified)	2434	-3.2	0.2	-1.3	1.0	2.7
Cc1cc(C)n2nc(CC(=O)NC3CCCCCC3)nc2n1	19846*	-9.6	-1.2	-1.8	-4.3	-0.1
SMILES	Bead autofluor	BJeLR viability	BoNT-A LC inh2	Anthrax LF inh2	BoNT F protease	3CLpro inhibitor
CCCCC1CC1C(=O)Nc1ccc(OC)c(OC)c1 (stereo unspecified)	16567*	-9.6	-0.4	-0.3	-3.4	0.7
COCCCNC(=O)Cn1nc(-c2ccccc2OC)ccc1=O	3014	-5.1	0.2	1.2	3.9	-4.7
Cc1cc(NC(=O)C2CC(=O)N(c3ccc(F)cc3)C2)no1 (stereo unspecified)	3748	4.0	-0.8	-0.1	11.9	5.1
Cc1ccc(OCC(=O)N2N=C(C(F)(F)F)CC2(O)C(C)(C)C)cc1C (stereo unspecified)	19845*	27.1	1.6	-7.1	-0.8	0.7
CCCCCCOC(=O)CCc1c(C)nc(N)[nH]c1=O	3391	12.2	0.3	-1.6	1.9	-0.3
c1ccc(-c2csc(N3CCOCC3)n2)cc1	6646	-3.7	-1.1	-1.2	-5.9	-0.5
COc1nc(NCc2cccnc2)nc(NC2CCCCC2)n1	2508	-1.7	-0.4	0.6	-0.5	-2.5
Cc1cccc(C)c1NC(=O)CNC(=O)CN1C(=O)NC2(CCc3ccccc32)C1=O (stereo unspecified)	3238	/	0.3	-5.1	-1.2	/
COc1ccc(CNC(=O)COC(=O)CCc2c[nH]c3ccccc23)cc1	3300	1.8	0.0	-0.9	-4.7	2.0
Cc1ccc(NC2c3ncccc3C(=O)N2Cc2ccc(F)cc2)cc1 (stereo unspecified)	10645	-6.3	-1.5	-5.8	-6.1	7.0
Cc1ccc(-c2nc3cc(NC(=O)C(C)C)ccc3o2)cc1C	24088*	6.1	-0.4	-0.4	-2.1	3.6
CC(=NC(C)C)C1=C(O)CCC1=O	2393	-4.7	-0.4	3.3	-4.0	-0.4
Cc1ccccc1N=Nc1ccc(O)c2ncccc12	1589	65.9*	-2.3	-4.5	-25.1	5.8
N#Cc1nc(COc2ccc(Br)cc2)oc1NCCN1CCOCC1	23449*	-2.7	-2.1	0.2	-2.5	-1.8
CCOC(=O)c1c(-c2ccc(OC)cc2)cn2ccccc12	4640	-4.7	-0.9	-0.3	-3.1	2.4
COC(=O)c1ccccc1NC(=S)NC(=O)CC(C)C	22351*	0.5	2.3	-1.0	1.3	4.5
Cc1ccc(C)c(NC2=NS(=O)(=O)c3ccccc32)c1	11458	8.2	-0.4	-2.1	-1.6	-2.3
Cc1ccc(C)c(OCC(=O)Nc2nc3ccc([N+](=O)[O-])cc3s2)c1C	22520*	-3.9	?	-0.9	-1.1	3.4
CCOC(=O)C1CCN(Cc2ccc(F)c(Br)c2)CC1	20738*	-3.8	?	-1.4	-1.3	3.2
CCOc1cc(N2CCOCC2)c(OCC)cc1NC(=O)COC(=O)c1cc2ccccc2cc1O	2443	7.2	-0.3	0.1	-1.6	-1.2
Cc1nc(NC(=O)c2ccc(Br)s2)sc1C(=O)N(C)C	16535*	-17.9	?	1.4	-1.7	4.3
O=C(c1cccs1)N1CCN(S(=O)(=O)c2ccc(F)cc2)CC1	/	-6.6	/	/	/	-2.0
CC(=O)Nc1ccccc1NC(=O)C/C(C)=N/NC(=O)Cc1cccc2ccccc12	5582	-13.1	0.3	-0.4	7.4	-2.8
O=C(O)CNC(=O)c1ccc(S(=O)(=O)N2CCOCC2)cc1	20309*	3.0	1.1	1.2	1.5	4.5
